From PMC5540273 (PLoS ONE, 2017) come the findings set out here.

In one assay the test system is STK16. The note with it: n = 1.
A further assay concerns STK33. The note with it: concentration: 1 μM, replicates: in singlicate; n = 1.
In another assay the test system is STK35. As to conditions: concentration: 1 μM, replicates: in singlicate; n = 1.
For another assay, the system named is STK36. As to conditions: concentration: 1 μM, replicates: in singlicate; n = 1.
The next assay has as its system STK39. As to conditions: n = 1.
A further assay has as its system SYK. As to conditions: n = 1.
For the next assay, the system named is SgK110. As to conditions: n = 1.
The next assay relates to T1, TAK1.
T1 construct: gene MAP3K7
The note with it: concentration: 1 μM, replicates: in singlicate; n = 1.

In another assay the test system is TAOK1. The note with it: concentration: 1 μM, replicates: in singlicate; n = 1.
A further assay relates to TAOK2. The note with it: concentration: 1 μM, replicates: in singlicate; n = 1.
The next assay has as its system TAOK3. The note with it: concentration: 1 μM, replicates: in singlicate; n = 1.
The next assay relates to TBK1. The note with it: n = 1.
Another assay relates to TEC. The note with it: concentration: 1 μM, replicates: in singlicate; n = 1.
For a further assay, the system named is TESK1. As to conditions: concentration: 1 μM, replicates: in singlicate; n = 1.
The test system of another assay is TGFBR1. The note with it: n = 1.
The subject of a further assay is TGFBR2. The note with it: concentration: 1 μM, replicates: in singlicate; n = 1.
A further assay deals with TIE1. As to conditions: n = 1.
The subject of the next assay is T2, TIE2.
T2 construct: gene TEK
As to conditions: concentration: 1 μM, replicates: in singlicate; n = 1.

For the next assay, the system named is TLK1. The note with it: n = 1.
The subject of a further assay is TLK2. As to conditions: concentration: 1 μM, replicates: in singlicate; n = 1.
Where [1] appears, read: concentration: 1 μM, replicates: in singlicate.
Setting [2] is: concentration: 1 μM,replicates: in singlicate, 1 µM.

SMILES strings stand for the structures. Values joined by “and” are separate entries in the source; they are usually repeats but may differ in a detail not shown here. Equal values may be shown once. Read-outs that look alike come from different tables or passages of the source.
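Also: KINOMEscan kinase panel screen.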

Regarding `Cc1cc(N2Cc3ccccc3C2)nc(Nc2ccc(S(=O)(=O)N3CCOCC3)cc2)n1.Cl` [GSK1669917], the “%Inh” value was determined as 0% in the assay with STK16 (setting [1]); 0% in the assay on STK33; 0% with STK35; 4% in the assay with STK36; 0% in the assay with STK39 (setting [1]); 35% in the assay with SYK (setting [1]). Further, the “%Inh” value is 0% in the assay on SgK110 (setting [1]); 0% in the assay on TAK1; 0% in the assay on TAOK1; 0% in the assay with TAOK2; 0% in the assay with TAOK3; 30% in the assay with TBK1 (setting [1]). In addition, the “%Inh” value in the assay with TEC is 0%; in the assay on TESK1, 12%; with TGFBR1 (setting [1]), 0%; in the assay on TGFBR2 it was 0%; in the assay on TIE1 (setting [1]), 0%; in the assay on TIE2, 0%. The entries for the “%Inh” value in the assay on TLK1 (setting [1]) and in the assay with TLK2 were 2% and 0%, respectively.
Take `O=S(=O)(c1ccc(-c2ccnc3[nH]ccc23)cc1)N1CCCC1` [GSK846226]: the “%Inh” value was 67% in the assay on STK16 (setting [1]); 0% in the assay with STK33; 0% in the assay with STK35; 0% with STK36; 0% with STK39 (setting [1]); 13% in the assay with SYK (setting [1]). Moreover, the “%Inh” value in the assay on SgK110 (setting [1]) turned out to be 0%; in the assay on TAK1, 1%; with TAOK1 it was 0%; in the assay with TAOK2 it was 0%; in the assay with TAOK3 it was 0%; in the assay with TBK1 (setting [1]), 33%. The “%Inh” value in the assay on TEC amounted to 4%; in the assay with TESK1, 9%; in the assay with TGFBR1 (setting [1]), 0%; in the assay on TGFBR2 it was 0%; in the assay on TIE1 (setting [1]), 0%; with TIE2 it was 0%. Besides, the “%Inh” value in the assay on TLK1 (setting [1]) amounted to 24%; in the assay on TLK2, 19%.
Consider `Nc1nc(-c2nccs2)c(-c2ccnc3ccccc23)s1` [GW693542], for which the “%Inh” value was determined as 32% in the assay with STK16 (setting [1]); 0% in the assay on STK33; 0% in the assay on STK35; 0% in the assay with STK36; 10% with STK39 (setting [1]); 24% in the assay on SYK (setting [1]). Moreover, the “%Inh” value in the assay on SgK110 (setting [1]) stood at 13%; in the assay with TAK1, 0%; in the assay on TAOK1, 0%; with TAOK2 it was 0%; in the assay with TAOK3 it was 0%; in the assay on TBK1 (setting [1]) it was 5%. Besides, the “%Inh” value is 16% in the assay on TEC; 26% in the assay on TESK1; 27% in the assay on TGFBR1 (setting [1]); 55% in the assay on TGFBR2; 26% in the assay with TIE1 (setting [1]); 0% in the assay on TIE2. Besides, the “%Inh” value in the assay on TLK1 (setting [1]) and in the assay with TLK2 was 0% in each case.
`Cc1ccc(NC(=O)Nc2cc(C(C)(C)C)nn2-c2ccccc2)cc1` [GSK1014915]: the “%Inh” value was found to be 0% with STK16 (setting [1]); 0% with STK33; 0% in the assay with STK35; 0% in the assay with STK36; 2% with STK39 (setting [1]); 28% in the assay with SYK (setting [1]). For the same compound, the “%Inh” value with SgK110 (setting [1]), in the assay with TAK1, with TAOK1, with TAOK2, with TAOK3 and with TBK1 (setting [1]) was 0% in each case. For the same compound, the “%Inh” value was 11% in the assay on TEC; 13% in the assay with TESK1; 18% with TGFBR1 (setting [1]); 1% in the assay with TGFBR2; 9% in the assay with TIE1 (setting [1]); 0% with TIE2. Further, the “%Inh” value in the assay on TLK1 (setting [1]) is 2%; with TLK2 it was 0%.
As to `Cc1ccc(NC(=O)Nc2cccc(Cl)c2)cc1-c1ccc(C(=O)Nc2ccncc2)cc1` [GSK1398468], the “%Inh” value in the assay on STK16 (setting [1]) stood at 9%; in the assay on STK33, 0%; in the assay with STK35, 0%; in the assay on STK36 it was 1%; in the assay on STK39 (setting [1]), 0%; with SYK (setting [1]), 3%. The “%Inh” value with SgK110 (setting [1]) worked out at 0%; in the assay with TAK1 it was 0%; in the assay on TAOK1 it was 0%; in the assay with TAOK2, 0%; in the assay on TAOK3, 0%; in the assay on TBK1 (setting [1]), 5%. Further, the “%Inh” value turned out to be 13% in the assay with TEC; 18% with TESK1; 30% in the assay with TGFBR1 (setting [1]); 0% in the assay with TGFBR2; 0% in the assay on TIE1 (setting [1]); 0% in the assay on TIE2. Also, the “%Inh” value is on record as 0% in the assay on TLK1 (setting [1]) and 12% in the assay with TLK2.
With `COc1ccc(Nc2nccc(-c3cccc(NC(=O)c4cc5cc(F)ccc5[nH]4)c3)n2)cc1` [GSK1229782], the “%Inh” value is on record as 22% in the assay with STK16 (setting [1]); 5% in the assay with STK33; 0% with STK35; 0% with STK36; 4% with STK39 (setting [1]); 49% with SYK (setting [1]). For the same compound, the “%Inh” value in the assay with SgK110 (setting [1]) worked out at 0%; with TAK1 it was 64%; with TAOK1 it was 2%; in the assay on TAOK2, 0%; in the assay on TAOK3, 0%; with TBK1 (setting [1]) it was 24%. Further, the “%Inh” value stood at 19% with TEC; 34% in the assay with TESK1; 17% with TGFBR1 (setting [1]); 10% in the assay with TGFBR2; 0% with TIE1 (setting [1]); 17% in the assay on TIE2. For the same compound, the “%Inh” value with TLK1 (setting [1]) is 4%; with TLK2, 0%.
For the compound `Cl.NC(=O)c1cccc(Nc2nccc(Nc3ccc(Oc4cccc(Cl)c4)c(Cl)c3)n2)c1` [GW659008], the “%Inh” value came to 38% in the assay with STK16 (setting [1]); 0% in the assay on STK33; 0% with STK35; 0% with STK36; 12% in the assay with STK39 (setting [1]); 1% in the assay on SYK (setting [1]). Besides, the “%Inh” value in the assay on SgK110 (setting [1]) turned out to be 0%; in the assay on TAK1 it was 0%; in the assay on TAOK1, 0%; in the assay with TAOK2, 0%; with TAOK3, 0%; in the assay with TBK1 (setting [1]), 7%. In addition, the “%Inh” value is reported as 10% with TEC; 40% in the assay with TESK1; 0% with TGFBR1 (setting [1]); 12% with TGFBR2; 12% in the assay on TIE1 (setting [1]); 1% in the assay with TIE2. Also, the “%Inh” value in the assay on TLK1 (setting [1]) and with TLK2 was 0% in each case.
With `CSc1nn2c(=O)cc(N3CCOCC3)nc2n1Cc1cccc(C(F)(F)F)c1C` [GSK2363608], the “%Inh” value in the assay with STK16 (setting [2]) is 23% and 13%; with STK33, 0%; with STK35, 0%; in the assay on STK36 it was 0%; in the assay on STK39 (setting [2]), 8% and 13%; in the assay with SYK (setting [2]), 30% and 26%. Moreover, the “%Inh” value was 0% and 6% in the assay with SgK110 (setting [2]); 0% in the assay on TAK1; 0% with TAOK1; 0% in the assay with TAOK2; 0% in the assay on TAOK3; 20% and 5% in the assay with TBK1 (setting [2]). Also, the “%Inh” value with TEC was 7%; in the assay with TESK1 it was 19%; with TGFBR1 (setting [2]), 11% and 17%; in the assay on TGFBR2, 0%; in the assay on TIE1 (setting [2]), 0% and 2%; with TIE2, 0%. Further, the “%Inh” value in the assay on TLK1 (setting [2]) was 8% and 0%; in the assay with TLK2, 0%.
`Cn1cncc1-c1ccc2ncnc(Nc3ccc(OCc4ccccc4)cc3)c2c1` [GW320571]: the “%Inh” value in the assay on STK16 (setting [1]) was 5%; in the assay with STK33 it was 20%; in the assay on STK35, 10%; with STK36, 0%; with STK39 (setting [1]) it was 7%; in the assay on SYK (setting [1]), 0%. For the same compound, the “%Inh” value in the assay on SgK110 (setting [1]), in the assay with TAK1, with TAOK1, with TAOK2, in the assay on TAOK3 and in the assay with TBK1 (setting [1]) was 0% in each case. In addition, the “%Inh” value was 6% with TEC; 11% in the assay on TESK1; 5% in the assay on TGFBR1 (setting [1]); 29% with TGFBR2; 30% in the assay with TIE1 (setting [1]); 0% with TIE2. The “%Inh” value is recorded as 4% with TLK1 (setting [1]) and 0% in the assay with TLK2.
Take `CC1=C(C(=O)Nc2cc3cn[nH]c3cc2F)C(c2ccc(C(F)(F)F)cc2)CC(=O)N1` (centres unmarked) [GSK429286]: the “%Inh” value with STK16 (setting [1]) is 14%; with STK33 it was 0%; in the assay with STK35 it was 0%; in the assay with STK36, 0%; in the assay with STK39 (setting [1]), 20%; in the assay on SYK (setting [1]) it was 4%. The “%Inh” value came out at 0% in the assay with SgK110 (setting [1]); 0% in the assay with TAK1; 0% in the assay with TAOK1; 0% in the assay with TAOK2; 0% in the assay on TAOK3; 4% with TBK1 (setting [1]). For the same compound, the “%Inh” value turned out to be 18% in the assay on TEC; 30% with TESK1; 0% in the assay with TGFBR1 (setting [1]); 0% in the assay with TGFBR2; 12% in the assay with TIE1 (setting [1]); 0% with TIE2. The entries for the “%Inh” value in the assay on TLK1 (setting [1]) and in the assay on TLK2 were 10% and 0%, respectively.
